PubChem BioAssay
Inconclusive results are not listed. The source made the active and inactive calls.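 Rule for the calls, unless noted: active = GFP signal, as percent of the solvent control, above the screen mean plus 3 SD, about 149; inconclusive = no reading because the compound's own fluorescence upset strain identification; inactive = the rest.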

Key:
[1] = rapamycin-like changes in RPL19A-GFP expression – cell-based, S. cerevisiae, multiplex flow cytometry, primary screen (AID 1862; in the data active = percent of DMSO control GFP below about 86%;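 note: lower values mimic rapamycin by blocking the RPL19A rise seen in DMSO cells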); details: S. cerevisiae RPL19A-GFP strain, flow cytometry fluorescence, 3 h; at 10 µM; stronger effect = lower value
[2] = TOR pathway GLN3 branch reporter MEP2-GFP changes – S. cerevisiae, multiplex flow cytometry, primary screen (AID 1867;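 active = GFP response, as percent of the DMSO control, above the screen-wide mean plus 3 SD, about 139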;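 note: median GFP channel fluorescence of barcode-gated MEP2-GFP cells measured by flow cytometry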); details: S. cerevisiae MEP2-GFP strain, 3 h, at 10 µM, stronger effect = higher value, 100% means same as DMSO wells
[3] = TOR pathway RTG branch CIT2 reporter changes – S. cerevisiae, GFP fusion, multiplex flow cytometry, primary screen (AID 1870;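 active = percent response above a set limit, the screen-wide mean plus 3 SD, cut at about 130% in these data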;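 note: barcoded CIT2-GFP strain pooled with four other GFP strains with rapamycin as positive control; median GFP fluorescence per well over plate mean of DMSO wells so 100% = DMSO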); details: S. cerevisiae CIT2-GFP expression, 3 h, at 10 µM, stronger effect = higher value
[4] = TOR pathway LAP4-GFP level changes – S. cerevisiae, multiplex flow cytometry, primary screen (AID 1873); details: S. cerevisiae LAP4-GFP expression, 3 h, at 10 µM, stronger effect = higher value
[5] = yeast AGP1-GFP level changes, GLN3 branch – cell-based, multiplex flow cytometry, S. cerevisiae, primary screen (AID 1887;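 active = GFP signal above the screen-wide mean plus 3 SD, that is over about 124.5% of the solvent control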;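 note: AGP1-GFP fusion strain of S. cerevisiae within a five-strain barcoded multiplex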); details: 3 h, at 10 µM, stronger effect = higher value
[6] = reduced mouse 2C T cell binding to pMHC/ICAM-1 vesicles – MLPCN validation set, flow cytometry, LFA-1/ICAM-1 modulator project, pilot screen (AID 2523;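 active = response below a set limit, under 55% cells CD8-positive and vesicle-bound, and CD8 cells' 90th-percentile brightness under 279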;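 for vesicle binding response: mean PE anti-B7-1 fluorescence of CD8+ cells relative to row control; 100% = QL9-loaded vesicles with DMSO vehicle in the same plate row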); details: 2C mouse CD8+ T cells, at 7 µM, stronger effect = lower value; double positive events: measured here: CD8+/vesicle+ event percentage
[7] = target: Integrin beta-1 (Homo sapiens) + Integrin alpha-4 (Homo sapiens) (UniProt P13612+P05556); experiment: alpha4beta1 integrin LIBS antibody binding reduction – U937 cells, HUTS-21 mAb, flow cytometry, validation set, VLA-4 allosteric modulator project, pilot screen (AID 2674;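 active = inhibition above 50%, about 3 SD of the validation set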;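 note: antibody binding induced by the VLA-4 ligand LDV present at three times its Kd; 0% = LDV ligand with antibody and no compound and 100% = antibody without LDV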); details: HUTS-21 LIBS mAb binding, at 6.7 µM, stronger effect = higher value, binding induced by LDV ligand
Sequence of Integrin beta-1 (Homo sapiens) + Integrin alpha-4 (Homo sapiens) (P05556 whole entry, looked up): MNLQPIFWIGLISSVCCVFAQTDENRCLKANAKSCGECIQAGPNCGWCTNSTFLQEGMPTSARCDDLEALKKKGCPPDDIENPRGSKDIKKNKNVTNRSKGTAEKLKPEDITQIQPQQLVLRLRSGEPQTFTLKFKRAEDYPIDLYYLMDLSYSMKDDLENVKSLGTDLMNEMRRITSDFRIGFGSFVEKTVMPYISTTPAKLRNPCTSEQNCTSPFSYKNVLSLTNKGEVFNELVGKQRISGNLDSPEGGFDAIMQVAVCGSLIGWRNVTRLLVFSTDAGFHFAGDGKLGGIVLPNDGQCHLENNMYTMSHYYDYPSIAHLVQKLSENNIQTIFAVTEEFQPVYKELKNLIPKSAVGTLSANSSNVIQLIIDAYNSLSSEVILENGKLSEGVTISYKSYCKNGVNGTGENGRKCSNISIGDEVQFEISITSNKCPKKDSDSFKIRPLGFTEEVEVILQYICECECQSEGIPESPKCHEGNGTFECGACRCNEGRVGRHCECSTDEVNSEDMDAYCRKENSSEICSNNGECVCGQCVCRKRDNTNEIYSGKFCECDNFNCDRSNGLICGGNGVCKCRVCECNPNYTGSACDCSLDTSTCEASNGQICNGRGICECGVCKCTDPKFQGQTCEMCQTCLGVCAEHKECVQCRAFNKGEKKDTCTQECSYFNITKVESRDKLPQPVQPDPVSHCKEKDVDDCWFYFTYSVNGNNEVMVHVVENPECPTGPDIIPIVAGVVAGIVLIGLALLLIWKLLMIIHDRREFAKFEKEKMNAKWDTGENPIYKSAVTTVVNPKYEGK
Sequence of Integrin beta-1 (Homo sapiens) + Integrin alpha-4 (Homo sapiens) (P13612 whole entry, looked up): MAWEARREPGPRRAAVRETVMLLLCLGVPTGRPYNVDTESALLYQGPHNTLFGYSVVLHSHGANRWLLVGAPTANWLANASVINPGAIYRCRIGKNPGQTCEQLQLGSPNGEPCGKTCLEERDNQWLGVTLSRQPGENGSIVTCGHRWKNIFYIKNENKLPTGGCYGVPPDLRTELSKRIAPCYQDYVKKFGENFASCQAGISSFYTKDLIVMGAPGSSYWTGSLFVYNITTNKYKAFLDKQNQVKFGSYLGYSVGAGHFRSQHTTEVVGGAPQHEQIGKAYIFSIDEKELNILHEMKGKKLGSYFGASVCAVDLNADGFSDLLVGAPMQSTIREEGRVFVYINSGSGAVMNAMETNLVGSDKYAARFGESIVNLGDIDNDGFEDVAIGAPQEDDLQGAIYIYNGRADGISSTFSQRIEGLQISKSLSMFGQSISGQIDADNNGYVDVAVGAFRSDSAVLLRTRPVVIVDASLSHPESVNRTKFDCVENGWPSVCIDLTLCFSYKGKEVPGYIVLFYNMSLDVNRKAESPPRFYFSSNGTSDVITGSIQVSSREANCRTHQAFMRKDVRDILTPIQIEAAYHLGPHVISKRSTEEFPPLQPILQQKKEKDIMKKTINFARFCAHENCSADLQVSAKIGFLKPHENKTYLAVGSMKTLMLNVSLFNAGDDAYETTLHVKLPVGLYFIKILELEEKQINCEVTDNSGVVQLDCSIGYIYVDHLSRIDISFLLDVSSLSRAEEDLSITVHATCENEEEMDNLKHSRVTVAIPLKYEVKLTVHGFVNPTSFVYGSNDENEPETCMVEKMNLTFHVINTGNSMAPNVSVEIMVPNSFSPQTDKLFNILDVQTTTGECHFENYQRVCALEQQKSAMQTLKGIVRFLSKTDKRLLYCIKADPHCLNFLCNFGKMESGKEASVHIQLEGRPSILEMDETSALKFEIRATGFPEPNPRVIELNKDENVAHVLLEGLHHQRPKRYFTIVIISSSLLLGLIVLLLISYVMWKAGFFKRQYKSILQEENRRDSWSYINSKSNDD

[8] = calorie-restriction mimetic ROS inhibitors, yeast – validation compound set, pilot screen (AID 2706;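 active = superoxide response below 65% of plate, a cut near 3 SD across the whole screen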;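 note: yeast exposed to compound for one week at 30 degrees C before staining; 100% = mean of all compound wells on the same plate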); details: S. cerevisiae aging, superoxide DHE fluorescence; at 10 µM; stronger effect = lower value
[9] = target: Beta-adrenergic receptor kinase 1 (Homo sapiens) (UniProt P25098); experiment: GRK2 binders displacing RNA aptamer, biochemical, validation, human GRK2, bead flow cytometry (AID 488806;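 active = aptamer binding inhibition above 30%, about 3 SD of noise from non-fluorescent compounds; inactive = inhibition at or below 30%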); details: bead-bound GRK2, FAM-aptamer displacement, at 10 µM, stronger effect = higher value
Sequence of Beta-adrenergic receptor kinase 1 (Homo sapiens) (P25098 whole entry, looked up): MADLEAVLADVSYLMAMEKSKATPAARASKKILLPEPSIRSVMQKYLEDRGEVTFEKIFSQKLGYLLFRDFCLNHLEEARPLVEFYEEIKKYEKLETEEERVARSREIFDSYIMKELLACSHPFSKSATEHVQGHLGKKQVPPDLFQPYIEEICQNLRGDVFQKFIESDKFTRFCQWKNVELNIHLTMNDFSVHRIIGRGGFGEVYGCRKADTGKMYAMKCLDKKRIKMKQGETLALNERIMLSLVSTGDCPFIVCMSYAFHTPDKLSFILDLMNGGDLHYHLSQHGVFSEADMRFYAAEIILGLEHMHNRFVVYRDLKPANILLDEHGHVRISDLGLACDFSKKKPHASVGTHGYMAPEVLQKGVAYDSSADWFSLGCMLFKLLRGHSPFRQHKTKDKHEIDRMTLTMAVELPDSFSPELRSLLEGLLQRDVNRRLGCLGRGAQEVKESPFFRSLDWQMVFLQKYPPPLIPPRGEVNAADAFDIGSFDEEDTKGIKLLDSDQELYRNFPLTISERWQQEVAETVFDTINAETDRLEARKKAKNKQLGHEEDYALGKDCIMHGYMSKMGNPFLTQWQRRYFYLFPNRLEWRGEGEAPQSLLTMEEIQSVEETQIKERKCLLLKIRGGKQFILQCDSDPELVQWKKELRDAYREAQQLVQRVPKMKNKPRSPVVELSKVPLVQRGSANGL

[10] = target: Beta-2 adrenergic receptor (Homo sapiens) (UniProt P07550); experiment: agonist-induced loss of surface beta2AR – cell-based, FAP fluorogen, flow cytometry, validation set, pilot screen (AID 504459;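 active = percent response above 42, roughly 3 SD of non-fluorescent test compounds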;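 note: agonist-driven loss of surface beta2AR via internalization measured by FAP dye flow cytometry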); details: Am2.2-beta2AR cells, at 10 µM, stronger effect = higher value
Sequence of Beta-2 adrenergic receptor (Homo sapiens) (P07550 whole entry, looked up): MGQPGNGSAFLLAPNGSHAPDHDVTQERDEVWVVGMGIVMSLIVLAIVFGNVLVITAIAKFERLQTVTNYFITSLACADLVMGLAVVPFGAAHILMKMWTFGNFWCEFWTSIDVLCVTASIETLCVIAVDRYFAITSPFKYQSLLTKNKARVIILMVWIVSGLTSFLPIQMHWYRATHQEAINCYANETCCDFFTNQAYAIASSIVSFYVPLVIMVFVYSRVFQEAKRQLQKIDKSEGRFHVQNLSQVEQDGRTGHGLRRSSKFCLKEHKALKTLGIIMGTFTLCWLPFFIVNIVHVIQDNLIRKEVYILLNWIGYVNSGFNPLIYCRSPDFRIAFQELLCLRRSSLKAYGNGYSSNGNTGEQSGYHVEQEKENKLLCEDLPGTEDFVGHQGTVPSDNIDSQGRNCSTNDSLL

[11] = target: AP-2 complex subunit beta (Homo sapiens) (UniProt P63010); experiment: beta-arrestin/AP2 interaction blockers – biochemical, validation set, GST-AP2 beads, flow cytometry, pilot screen (AID 504541;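 active = inhibition above 54%, about 3 SD of non-fluorescent compounds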;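 note: AP2 carries R879A mutation and is captured from E. coli lysate; bead-bound FITC arrestin peptide fluorescence measuring arrestin peptide binding to AP2; 0% = DMSO wells and 100% = excess unlabeled arrestin peptide control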); details: FITC arrestin peptide, at 10 µM, stronger effect = higher value, AP2 beta2 appendage fragment, R879A mutant
Sequence of AP-2 complex subunit beta (Homo sapiens) (P63010 whole entry, looked up, the tested form may be a part, one chain of several): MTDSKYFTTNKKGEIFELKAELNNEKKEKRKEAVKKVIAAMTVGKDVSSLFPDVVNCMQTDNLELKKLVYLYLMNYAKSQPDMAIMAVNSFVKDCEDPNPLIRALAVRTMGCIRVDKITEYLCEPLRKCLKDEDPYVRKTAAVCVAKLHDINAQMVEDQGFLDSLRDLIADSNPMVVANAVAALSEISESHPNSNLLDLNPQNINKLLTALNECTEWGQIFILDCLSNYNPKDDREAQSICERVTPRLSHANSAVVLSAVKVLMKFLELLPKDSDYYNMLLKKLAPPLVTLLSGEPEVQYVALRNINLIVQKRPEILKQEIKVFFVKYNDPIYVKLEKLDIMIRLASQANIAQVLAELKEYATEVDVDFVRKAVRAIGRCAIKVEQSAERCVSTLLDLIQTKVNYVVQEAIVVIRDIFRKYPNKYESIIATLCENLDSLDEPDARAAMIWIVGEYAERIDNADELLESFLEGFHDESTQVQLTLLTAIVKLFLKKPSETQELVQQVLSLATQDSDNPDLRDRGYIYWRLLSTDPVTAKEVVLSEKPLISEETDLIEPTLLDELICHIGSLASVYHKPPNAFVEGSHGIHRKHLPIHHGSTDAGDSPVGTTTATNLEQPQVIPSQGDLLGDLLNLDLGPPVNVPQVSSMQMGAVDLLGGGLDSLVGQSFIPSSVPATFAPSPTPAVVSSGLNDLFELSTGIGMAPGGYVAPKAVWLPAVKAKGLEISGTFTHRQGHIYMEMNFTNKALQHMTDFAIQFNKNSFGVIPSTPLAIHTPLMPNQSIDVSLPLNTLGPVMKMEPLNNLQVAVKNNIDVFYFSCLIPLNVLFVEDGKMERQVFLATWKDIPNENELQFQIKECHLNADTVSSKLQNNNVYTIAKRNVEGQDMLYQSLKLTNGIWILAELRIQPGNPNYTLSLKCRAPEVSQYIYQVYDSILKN

[12] = cytosolic pH regulators acting via V-ATPase – S. cerevisiae, pHLuorin, HTS validation (AID 504600; in the data active = response above about 15%;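 note: plate controls were DMSO for no effect and reference compound for full effect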); details: V-ATPase proton transport, at 10 µM, stronger effect = higher value
[13] = test system: anti-desmoglein-3 scFv antibody binding to human DSG3; experiment: blockers of pathogenic pemphigus antibody–desmoglein-3 binding – biochemical, validation compound set, bead-based, flow cytometry, pilot screen (AID 588368;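 active = binding below the plate cutoff, the plate median minus 3 SD, with a reading above zero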;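 note: signal is the median channel fluorescence of bead-bound GFP antibody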); details: Protein G beads, DSG3-Fc, scFv-GFP binding, at 10 µM, stronger effect = lower value
[14] = Nile Red efflux blockade in pump-expressing yeast – validation compound set, multiplex, phenotypic, pilot screen (AID 588506;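 active = efflux inhibition above 0.42, the validation set average plus 4 SD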;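 note: Nile Red retained in cells so higher fluorescence means more efflux inhibition; 0 = negative control wells and 1 = enniatin B 25 µM full block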); details: S. cerevisiae pump-expressing triplex, Nile Red efflux flow cytometry; at 10 µM; stronger effect = higher value; the pumps come from Candida albicans
[15] = target: ATP-binding cassette sub-family B member 6 (Homo sapiens) (UniProt Q9NP58); experiment: blockers of ABCB6-driven porphyrin uptake – K562-ABCB6 cells, flow cytometry, validation set, pilot screen (AID 588550;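 active = inhibition above the screen-wide mean plus 3 SD, about 51%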;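 note: 0% = DMSO wells and 100% = benzethonium chloride 70 µM positive control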); details: K562-ABCB6 porphyrin accumulation, 1 h, at 10 µM, stronger effect = higher value
Sequence of ATP-binding cassette sub-family B member 6 (Homo sapiens) (Q9NP58 whole entry, looked up): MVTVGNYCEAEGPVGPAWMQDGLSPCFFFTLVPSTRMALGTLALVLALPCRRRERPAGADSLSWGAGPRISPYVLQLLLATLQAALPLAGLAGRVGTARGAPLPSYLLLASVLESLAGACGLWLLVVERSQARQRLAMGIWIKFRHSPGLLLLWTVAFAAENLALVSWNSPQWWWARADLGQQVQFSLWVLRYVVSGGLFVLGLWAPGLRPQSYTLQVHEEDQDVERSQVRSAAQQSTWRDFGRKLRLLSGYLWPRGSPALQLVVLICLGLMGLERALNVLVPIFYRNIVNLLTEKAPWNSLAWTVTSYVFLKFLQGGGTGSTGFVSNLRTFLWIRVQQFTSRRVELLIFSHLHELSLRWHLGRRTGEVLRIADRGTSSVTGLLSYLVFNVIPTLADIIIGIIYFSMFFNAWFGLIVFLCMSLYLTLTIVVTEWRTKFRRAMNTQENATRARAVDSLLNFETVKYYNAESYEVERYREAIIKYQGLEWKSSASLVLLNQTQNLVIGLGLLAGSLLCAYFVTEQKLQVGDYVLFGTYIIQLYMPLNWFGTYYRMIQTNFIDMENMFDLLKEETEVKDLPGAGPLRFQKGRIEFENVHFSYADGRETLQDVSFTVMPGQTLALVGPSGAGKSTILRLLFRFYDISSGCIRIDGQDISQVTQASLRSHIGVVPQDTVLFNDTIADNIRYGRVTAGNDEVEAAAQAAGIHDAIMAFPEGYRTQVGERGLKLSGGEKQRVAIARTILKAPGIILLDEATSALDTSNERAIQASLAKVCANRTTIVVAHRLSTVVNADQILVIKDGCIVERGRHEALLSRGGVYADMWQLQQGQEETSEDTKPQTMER

[16] = AML differentiation inducers, ER-HoxA9 marrow cells – cell-based, GFP/MAC1 double positive, flow cytometry, validation set, primary screen (AID 588685;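 active = differentiation response of at least 50%, scaled between solvent and reference control, from cells with both markers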;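 note: compound exposure lasts four days before antibody staining and flow analysis; 0% = DMSO wells and 100% = 5 µM fulvestrant positive control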); details: stronger effect = higher value, normalized: vehicle 0, fulvestrant 100

SMILES | percent of DMSO control GFP [1] | GFP response vs DMSO [2] | percent response of DMSO control [3] | GFP response vs DMSO [4] | GFP response, % of DMSO [5] | double positive events [6] [%] | vesicle binding response [6] | inhibition [7] | superoxide response (% of plate) [8] | aptamer binding inhibition [9] | response [10] | inhibition [11] | response [12] | binding (% of control) [13] | efflux inhibition (fraction of control) [14] | inhibition [15] | differentiation response [16]
O=C(O)c1ccc(OCCn2ccnc2)cc1 | 103% (inactive) | 95.6% (inactive) | 106% (inactive) | 93.7% (inactive) | 112% (inactive) | 66.1 | 173% (inactive) | 9.63% (inactive) | 91.6% (inactive) | -2% (inactive) | -0.04% (inactive) | -0.39% (inactive) | 2.25% (inactive) | 101% (inactive) | 0.36 (inactive) | 16% (inactive) | 2.74% (inactive)
CC(C)(C)OC(=O)NCCC(=O)Oc1ccc2ccc(=O)oc2c1 | 100% (inactive) | 91.9% (inactive) | 98.6% (inactive) | 76% (inactive) | 84% (inactive) | 56.1 | 238% (inactive) | -1.79% (inactive) | 101% (inactive) | 4% (inactive) | 7.52% (inactive) | 17.2% (inactive) | 7.71% (inactive) | 101% (inactive) | 0.05 (inactive) | 3% (inactive) | -12% (inactive)
CCOC(=O)C1=C(C)NC(C)=C(C(=O)OC)C1c1cccc([N+](=O)[O-])c1 (stereo unspecified) | 91.3% (inactive) | 124% (inactive) | 95.2% (inactive) | 85.3% (inactive) | 91.5% (inactive) | 63.3 | 200% (inactive) | 8.4% (inactive) | 104% (inactive) | 2% (inactive) | -11.6% (inactive) | 41.2% (inactive) | -3.09% (inactive) | 95.6% (inactive) | 0.12 (inactive) | 18% (inactive) | -1.64% (inactive)
CSCCC(NC(=O)/C(=C/c1ccc2c(c1)OCO2)NC(=O)c1cccc([N+](=O)[O-])c1)C(=O)O (stereo unspecified) | 93.7% (inactive) | 123% (inactive) | 101% (inactive) | 86.4% (inactive) | 91.9% (inactive) | 63.7 | 169% (inactive) | 4.52% (inactive) | 93.4% (inactive) | 4% (inactive) | 0.64% (inactive) | -5.32% (inactive) | 0.74% (inactive) | 105% (inactive) | -0.31 (inactive) | 14% (inactive) | -6.55% (inactive)
O=C(CCC(=O)NCCO)NCCO | 101% (inactive) | 104% (inactive) | 97.7% (inactive) | 108% (inactive) | 111% (inactive) | 61.3 | 174% (inactive) | -1.12% (inactive) | 95.4% (inactive) | 7% (inactive) | -19.9% (inactive) | -1.09% (inactive) | -3.85% (inactive) | 100% (inactive) | 0.04 (inactive) | 2% (inactive) | -1.05% (inactive)
Cn1nnnc1SCC1=C(C(=O)O)N2C(=O)[C@@H](NC(=O)[C@H](O)c3ccccc3)[C@H]2SC1 | 97.7% (inactive) | 115% (inactive) | 106% (inactive) | 90.2% (inactive) | 103% (inactive) | 67.4 | 318% (inactive) | 0.64% (inactive) | 86.1% (inactive) | 13% (inactive) | 3.85% (inactive) | 3.95% (inactive) | 1.15% (inactive) | 107% (inactive) | 0.3 (inactive) | 16% (inactive) | 15.6% (inactive)
C[C@H](NC(=O)C1(c2ccccc2)CCN(C(=O)[C@H]2CSCN2C(=O)OC(C)(C)C)CC1)C(=O)O | 105% (inactive) | 103% (inactive) | 99.6% (inactive) | 110% (inactive) | 117% (inactive) | 62 | 161% (inactive) | 17.6% (inactive) | 95.1% (inactive) | 6% (inactive) | -18.9% (inactive) | -3.02% (inactive) | -2.91% (inactive) | 103% (inactive) | -0.09 (inactive) | 1% (inactive) | -1.05% (inactive)
Cc1nc(C2CC(=O)OC23CCCCC3)cs1 (stereo unspecified) | 94.4% (inactive) | 106% (inactive) | 94.8% (inactive) | 116% (inactive) | 94% (inactive) | 61.4 | 136% (inactive) | -0.43% (inactive) | 104% (inactive) | 9% (inactive) | -0.69% (inactive) | -1.27% (inactive) | 1.08% (inactive) | 98.7% (inactive) | -0.24 (inactive) | 7% (inactive) | -20% (inactive)
